Records with an inconclusive call do not appear. Active and inactive are the calls of the source. Unless noted, calls follow the shape of the dose curve; as a rule, active = well fitted curve in the direction sought with a large enough effect; inconclusive = small, poorly fitted or top-dose-only effect, or another doubt; inactive = no such curve, though single readings can be large; an effect the other way counts as inactive or inconclusive.
Experiments:
[1] = qHTS for Inhibitors of Plasmodium falciparum (DD2) proliferation (AID 504314); also: potency is read from the fitted curve at half-maximal effect
Procedure, shortened: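 Erythrocytes infected with P. falciparum (0.3% parasitemia, 2.5% hematocrit final) were incubated with compounds for 72 h at 37C, 5% CO2. Parasite DNA was detected by SYBR Green I fluorescence after saponin/Triton lysis, normalized to artemisinin (0.29 uM) and DMSO controls.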

[2] = qHTS for Inhibitors of Plasmodium falciparum (GB4) proliferation (AID 504315); also: nearly all actives have a fitted effect of over 50% in size; also: potency is read from the fitted curve at half-maximal effect
Procedure, shortened: (§1)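 Erythrocytes infected with P. falciparum line (0.3% parasitemia, 2.5% hematocrit final) incubated with compounds 72 h at 37 °C, 5% CO2; SYBR Green lysis buffer added, fluorescence read next day. Normalized to 0.29 uM artemisinin and DMSO.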

[3] = qHTS for Inhibitors of Plasmodium falciparum (7G8) proliferation (AID 504316); also: nearly all actives have a fitted effect of over 65% in size; also: potency is read from the fitted curve at half-maximal effect
Procedure, shortened: as §1

[4] = qHTS for Inhibitors of Plasmodium falciparum (HB3) proliferation (AID 504318); also: nearly all actives have a fitted effect of over 60% in size; also: potency is read from the fitted curve at half-maximal effect
Procedure, shortened: as §1

[5] = qHTS for Inhibitors of Plasmodium falciparum (CP250) proliferation (AID 504320); also: potency is read from the fitted curve at half-maximal effect
Procedure, shortened: as §1

[6] = molecular target: Atrial natriuretic peptide receptor 1 (Homo sapiens) (UniProt P16066); experiment: Natriuretic polypeptide receptor (hNpr1) antagonism - Pilot CMLD screen (AID 1347052; calls by dose curve;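 also: HEK293 cells with hNpr1 stimulated by hNppA peptide at 0.1 nM; cGMP level read as GloSensor luciferase luminescence after agonist stimulation; series mostly up to about 9.2 µM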)

Measured: Potency

Chain of Atrial natriuretic peptide receptor 1 (Homo sapiens) (P16066 whole entry, looked up): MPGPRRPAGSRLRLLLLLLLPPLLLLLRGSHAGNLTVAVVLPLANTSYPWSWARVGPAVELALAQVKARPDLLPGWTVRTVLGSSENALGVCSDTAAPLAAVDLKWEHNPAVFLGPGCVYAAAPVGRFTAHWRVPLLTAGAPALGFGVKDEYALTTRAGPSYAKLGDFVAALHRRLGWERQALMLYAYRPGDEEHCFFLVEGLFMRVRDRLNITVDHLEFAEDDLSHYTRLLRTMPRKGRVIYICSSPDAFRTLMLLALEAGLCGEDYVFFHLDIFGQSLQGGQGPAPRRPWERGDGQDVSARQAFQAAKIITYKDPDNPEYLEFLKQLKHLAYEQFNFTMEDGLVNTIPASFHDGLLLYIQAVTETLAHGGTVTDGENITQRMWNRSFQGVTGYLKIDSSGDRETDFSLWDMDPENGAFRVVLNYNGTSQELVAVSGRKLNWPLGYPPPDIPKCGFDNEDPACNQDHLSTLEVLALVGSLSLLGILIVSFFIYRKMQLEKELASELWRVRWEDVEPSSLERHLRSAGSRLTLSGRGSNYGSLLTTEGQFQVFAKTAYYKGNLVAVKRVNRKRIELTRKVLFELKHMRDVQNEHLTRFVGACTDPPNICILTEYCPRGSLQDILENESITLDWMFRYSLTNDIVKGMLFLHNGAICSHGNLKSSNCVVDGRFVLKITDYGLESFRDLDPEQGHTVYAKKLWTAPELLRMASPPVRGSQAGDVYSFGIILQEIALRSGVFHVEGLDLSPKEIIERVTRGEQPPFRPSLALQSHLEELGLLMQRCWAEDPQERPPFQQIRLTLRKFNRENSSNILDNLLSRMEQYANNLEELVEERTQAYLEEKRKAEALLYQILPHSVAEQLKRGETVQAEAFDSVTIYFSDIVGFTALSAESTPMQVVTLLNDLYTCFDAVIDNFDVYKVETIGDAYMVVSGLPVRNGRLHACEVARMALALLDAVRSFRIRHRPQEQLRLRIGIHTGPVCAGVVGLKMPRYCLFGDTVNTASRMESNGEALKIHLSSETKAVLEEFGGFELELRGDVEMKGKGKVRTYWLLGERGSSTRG

CCC=CCCC(OC(=O)c1ccc(Br)cc1)C1=CCCCC1=O (centres undefined)
inactive: all assays above

CCN1C(N(C)CCOC)=NC(c2cccc(F)c2)C(C(=O)OC)=C1C (centres undefined)
inactive: all assays above

COC(=O)CC=C[C@@H](C)[C@@H](Cc1ccccc1Br)OC
inactive: all assays above

COC(=O)N[C@@H](c1cccs1)C(C(C)=O)C(=O)OC (some centres undefined)
inactive: all assays above

O=C1[C@H]2[C@@H]3[C@@H](O)[C@H](O)CC(=NOCc4ccccc4)[C@@H]3CC[C@H]2C(=O)N1C1CCCCC1
inactive: all assays above

CCCC[C@H]1CN2[C@H](c3ccc(Br)cc3)[C@H](C)CC[C@H]2C(=O)O1
inactive: all assays above

C=CCOC(=O)N[C@@H](c1cccc(OC)c1)[C@@H](C)C=CCC(=O)O
inactive: all assays above

O=c1n(-c2ccccc2)c(=O)n2n1CC[C@@H]1C(=NOC[C@@H](O)COCc3ccco3)[C@H]3O[C@H]3[C@@H](O)[C@H]12
inactive: all assays above

CCN1C(=NCc2cc(OC)c(OC)c(OC)c2)N[C@@H](c2ccccc2)[C@H](C(=O)OC)[C@H]1C
inactive: all assays above

COC(=O)CC=C[C@H](C)[C@H](Cc1ccccc1Br)OC
inactive: all assays above

COC(=O)CCCC1=CC2=CC(=O)C(C)(OC(=O)c3cccs3)C(=O)C2=CN1CCN1CCOCC1 (centres undefined)
inactive: all assays above

CCC(=O)OC1(C)C(=O)C=C2C=C(CCCC(=O)OC)OC=C2C1=O (centres undefined)
inactive: all assays above

CC1=CC[C@@H](COc2ccccc2)O[C@@]2(C1)C(=O)Nc1cccc(Br)c12
inactive: all assays above

COc1cc2c(cc1OC)[C@@H]1O[C@](CCCCN3C(=O)c4ccccc4C3=O)(C2)OC2=C1C(=O)CC(C)(C)C2
inactive: [6]
active: [1] 753 nM | [2] 757 nM | [3] 301 nM | [4] 478 nM | [5] 1510 nM

From PubChem BioAssay (NCATS)
